What all share (assay): yeast three-hybrid, YBZ-1, SC-Leu-His + 0.5 mM 3-AT, 4 days
Conditions in all cases: tags: N-Gal4 AD-HA kept; label: inside an RPR1-promoter hybrid RNA with tandem MS2 sites; ssRNA

One test concerns the target PUM1 PUF domain R4-SRW (Homo sapiens, UniProt Q14671 828-1176, N971S;H972R;Q975W). The procedure, abridged:
(§1)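 Pumilio-1 PUF domain libraries, randomized at the three base-contacting residues of each repeat, were co-expressed with matching RNA elements from a centromeric plasmid in strain YBZ-1, which carries a LexA–MS2 coat fusion and a HIS3 reporter. Transformants grew for four days on SC-Leu (input) or on SC-Leu-His + 0.5 mM 3-AT (selection), and the repeat regions were PCR-amplified and Illumina-sequenced. The interaction score is the log change in variant frequency from input to selection. That logarithm is base 2, with a pseudocount of 1 where a variant was absent.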

The target of a further test is PUM1 PUF domain R5-QRS (Homo sapiens, UniProt Q14671 828-1176, C1007Q;Q1011S). The procedure, abridged: as §1
The next test has as its target PUM1 PUF domain R4-LGM (Homo sapiens, UniProt Q14671 828-1176, N971L;H972G;Q975M). The procedure, abridged: as §1
For another test, the target named is T1, PUM1 PUF domain R6-WHG (Homo sapiens, UniProt Q14671 828-1176, N1043W;Y1044H;Q1047G).
T1 sequence: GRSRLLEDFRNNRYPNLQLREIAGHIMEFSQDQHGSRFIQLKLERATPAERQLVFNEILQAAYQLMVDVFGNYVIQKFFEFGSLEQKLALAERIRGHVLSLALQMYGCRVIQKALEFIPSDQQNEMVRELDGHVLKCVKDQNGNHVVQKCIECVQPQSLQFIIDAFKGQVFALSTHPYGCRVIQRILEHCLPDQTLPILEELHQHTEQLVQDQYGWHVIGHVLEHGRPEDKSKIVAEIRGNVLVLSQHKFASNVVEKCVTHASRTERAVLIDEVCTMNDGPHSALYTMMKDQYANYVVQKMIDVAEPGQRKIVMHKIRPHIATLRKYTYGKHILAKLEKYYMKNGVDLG
The procedure, abridged: as §1

The next test concerns the target T2, PUM1 PUF domain R6-RHQ (Homo sapiens, UniProt Q14671 828-1176, N1043R;Y1044H).
T2 sequence: T1 sequence with W216R, G220Q
In short, it runs like this: as §1

In another test the target is PUM1 PUF domain R3-APV (Homo sapiens, UniProt Q14671 828-1176, C935A;R936P;Q939V). In short, it runs like this:
as §1

In a further test the target is PUM1 PUF domain R7-KRT (Homo sapiens, UniProt Q14671 828-1176, S1079K;N1080R;E1083T). The procedure, abridged: as §1
A further test addresses PUM1 PUF domain R1-SWK (Homo sapiens, UniProt Q14671 828-1176, R864W;Q867K). In short, it runs like this: as §1
Another test addresses PUM1 PUF domain R1-KQN (Homo sapiens, UniProt Q14671 828-1176, S863K;R864Q;Q867N). In short, it runs like this: as §1
Another test has as its target PUM1 PUF domain R8-KQR (Homo sapiens, UniProt Q14671 828-1176, N1122K;Y1123Q;Q1126R). In short, it runs like this:
as §1

Substitutions are numbered along the chain they refer to.

In the case of “GGCUAGAACUAGUGGAUCCCCCGGCGCCCGGCGGCUCGAGCCCGGGUAAGUGUAAAUAGUCUGCAUGCCGCCGGGCGCCAUGCCUGCAGGUCGACUCUAGAAAACAUG”, the binding signal is 3.2 log2 enrichment (interaction score) with PUM1 PUF domain R4-SRW; 1.57 log2 enrichment (interaction score) in the test with PUM1 PUF domain R5-QRS; 3.11 log2 enrichment (interaction score) in the test with PUM1 PUF domain R4-LGM; 3.76 log2 enrichment (interaction score) with PUM1 PUF domain R6-WHG; 5.04 log2 enrichment (interaction score) in the test with PUM1 PUF domain R6-RHQ; 3.39 log2 enrichment (interaction score) with PUM1 PUF domain R3-APV. Take “GGCUAGAACUAGUGGAUCCCCCGGCGCCCGGCGGCUCGAGCCCGGGUAAGUUUAAAUAGUCUGCAUGCCGCCGGGCGCCAUGCCUGCAGGUCGACUCUAGAAAACAUG”: the binding signal in the test with PUM1 PUF domain R7-KRT is 4.19 log2 enrichment (interaction score).

Consider “GGCUAGAACUAGUGGAUCCCCCGGCGCCCGGCGGCUCGAGCCCGGGUAAGUGUAAAUCGUCUGCAUGCCGCCGGGCGCCAUGCCUGCAGGUCGACUCUAGAAAACAUG”, for which, in the test with PUM1 PUF domain R1-SWK, the binding signal was 2.68 log2 enrichment (interaction score). On to “GGCUAGAACUAGUGGAUCCCCCGGCGCCCGGCGGCUCGAGCCCGGGUAAGUCUAAAUAGUCUGCAUGCCGCCGGGCGCCAUGCCUGCAGGUCGACUCUAGAAAACAUG”, for which the binding signal with PUM1 PUF domain R7-KRT was 4.64 log2 enrichment (interaction score).

On to “GGCUAGAACUAGUGGAUCCCCCGGCGCCCGGCGGCUCGAGCCCGGGUAAGUGUAAUUAGUCUGCAUGCCGCCGGGCGCCAUGCCUGCAGGUCGACUCUAGAAAACAUG”, for which the binding signal with PUM1 PUF domain R3-APV is 1.79 log2 enrichment (interaction score). For the sequence “GGCUAGAACUAGUGGAUCCCCCGGCGCCCGGCGGCUCGAGCCCGGGUAAGUGUAUAUAGUCUGCAUGCCGCCGGGCGCCAUGCCUGCAGGUCGACUCUAGAAAACAUG”, the binding signal with PUM1 PUF domain R4-SRW was 0.88 log2 enrichment (interaction score). Take “GGCUAGAACUAGUGGAUCCCCCGGCGCCCGGCGGCUCGAGCCCGGGUAAGUGUGAAUAGUCUGCAUGCCGCCGGGCGCCAUGCCUGCAGGUCGACUCUAGAAAACAUG”: the binding signal in the test with PUM1 PUF domain R5-QRS is 3.7 log2 enrichment (interaction score).

For “GGCUAGAACUAGUGGAUCCCCCGGCGCCCGGCGGCUCGAGCCCGGGUAAGUGUAAAUGGUCUGCAUGCCGCCGGGCGCCAUGCCUGCAGGUCGACUCUAGAAAACAUG”, the binding signal with PUM1 PUF domain R1-KQN was 2.83 log2 enrichment (interaction score). Turning to “GGCUAGAACUAGUGGAUCCCCCGGCGCCCGGCGGCUCGAGCCCGGGUAAGCGUAAAUAGUCUGCAUGCCGCCGGGCGCCAUGCCUGCAGGUCGACUCUAGAAAACAUG”, the binding signal with PUM1 PUF domain R8-KQR was 2.27 log2 enrichment (interaction score).
